Gal4-VP16 FLuc = counter-screen for ROR gamma inhibitors: Gal4-VP16 reporter. AID 2546. hit rate 3.5% among 310,000. Potency, µM (top dose mostly 53.6 µM), most hits filed as inhibitors. Drosophila S2 Gal4-VP16 UAS-luciferase, luminescence, 20 h;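 also: Gal4-VP16 expression switched on by copper sulfate through the metallothionein promoter; nearly all actives have a fitted effect of over 50% in size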
RORg inh = ROR gamma (mouse) transcription inhibition. P51450. Drosophila S2 Gal4-RORgamma UAS-luciferase reporter, 20 h. Potency, µM (series often up to 53.6 µM), actives largely listed as inhibitors. hit rate 5.4% among 310,000; also: nearly all actives have a fitted effect of over 60% in size
Target sequence (P51450 whole entry, looked up, the tested form may be a part): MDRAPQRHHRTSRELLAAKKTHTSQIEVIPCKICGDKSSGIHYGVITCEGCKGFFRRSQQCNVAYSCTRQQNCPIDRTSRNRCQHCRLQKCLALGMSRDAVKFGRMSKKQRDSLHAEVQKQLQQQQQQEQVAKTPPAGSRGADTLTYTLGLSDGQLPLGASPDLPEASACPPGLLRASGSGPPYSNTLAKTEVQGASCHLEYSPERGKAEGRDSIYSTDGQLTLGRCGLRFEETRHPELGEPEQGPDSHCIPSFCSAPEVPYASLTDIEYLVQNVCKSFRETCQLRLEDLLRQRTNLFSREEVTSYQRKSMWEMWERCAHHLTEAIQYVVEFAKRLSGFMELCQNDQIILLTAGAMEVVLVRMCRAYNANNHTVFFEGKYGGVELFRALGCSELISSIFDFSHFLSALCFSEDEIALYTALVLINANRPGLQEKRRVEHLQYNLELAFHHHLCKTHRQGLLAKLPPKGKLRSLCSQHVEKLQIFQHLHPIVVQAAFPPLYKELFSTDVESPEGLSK
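Compounds are pin-transferred onto Drosophila Schneider cells expressing a copper-inducible Gal4–ROR gamma transactivation domain fusion. After 1 hr, copper sulfate is added to 700 uM final; luciferase is read 20 hr later.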
TDP1 cell CPT = DT40-hTDP1 cell growth loss with CPT; chicken DT40 Tdp1-/-;hTDP1 cells + 20 nM CPT, ATP luminescence, 48 h; Potency, µM (series often up to 46.2 µM), usual class: inhibitors; hit rate 12% among 420,000; AID 686979; also: nearly all actives have a fitted effect of over 55% in size
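Cell growth measured by CellTiter-Glo luminescence after a minimum 48 h, 37 C compound exposure with 20 nM CPT in Tdp1-knockout DT40 cells stably expressing hTDP1, seeded 400/well; qHTS titration format.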
LDHA block = inhibitors of human lactate dehydrogenase A | P00338 | purified LDHA, NADH/diaphorase-resazurin fluorescence; stronger effect = lower value | activity change, % (values are at about 110 or 230 µM) | hit rate 0.15% among 480,000; in the data active = activity change below about -30%; inconclusive = mostly about -25% to -30%
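Human LDH5 (2 nM) was incubated with 0.06 mM NADH and 0.2 mM pyruvate for 5 min at room temperature in Tris pH 7.4. Remaining NADH was coupled through diaphorase/resazurin, and resorufin fluorescence was read at 0 and 20 min.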
IL-1B inflam inh = inflammasome signaling inhibition, IL-1 beta readout; activity change, % at 57.5 µM; THP-1 LPS/ATP IL-1B secretion, AlphaLISA, 16 h; stronger effect = lower value; AID 743279; hit rate 4.7% among 360,000; in the data active = activity change below about -50%; inconclusive = mostly about -30% to -49%
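Secreted IL-1B measured by AlphaLISA bead assay after 16 h compound exposure of THP-1 cells; compounds (final up to 57.5 uM) added 1 h before LPS (250 ng/mL) and ATP (1.25 mM) stimulation; lower signal means less secretion.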
DT40 TDP1 no CPT = qHTS for Inhibitors of human tyrosyl-DNA phosphodiesterase 1 (TDP1): qHTS in cells in absence of CPT; DT40 Tdp1-/- hTDP1 cells, no CPT, ATP luminescence, 48 h; Potency, µM (doses to about 46.2 µM), most hits filed as inhibitors; hit rate 15% among 420,000; AID 686978, 2013; also: nearly all actives have a fitted effect of over 55% in size
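Camptothecin absent (DMSO only). Human TDP1-complemented DT40 knockout cells, 400 cells/well, 37 °C for minimum 48 hr; ATP measured via CellTiter-Glo, 30 min dark incubation, luminescence.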
A number is an active result; - = inactive; ? = inconclusive; . = no result shown; [ ] = remark or other dose. Hits are enriched below; roughly 18% of the tested compounds scored in any of these assays. Unless noted, calls follow the shape of the dose curve; as a rule, active = well fitted curve in the direction sought with a large enough effect; inconclusive = small, poorly fitted or top-dose-only effect, or another doubt; inactive = no such curve, though single readings can be large; an effect the other way counts as inactive or inconclusive.

SMILES	Gal4-VP16 FLuc	RORg inh	TDP1 cell CPT	LDHA block	IL-1B inflam inh	DT40 TDP1 no CPT
Cc1cc(N)ccc1C(C)C	.	.	.	-	.	.
COc1cc(CCC(=O)Nc2ccc3oc(-c4ccc(C(C)C)cc4)cc(=O)c3c2)on1	.	.	.	-	.	.
CC1(Oc2ccc3ccccc3c2)CCN(Cc2cccn2-c2nccs2)C1 (stereo unspecified)	.	.	29µM	-	-	23µM
Cc1ccccc1C(=O)Oc1cc(-c2ccc3c(c2)OCO3)cc(=O)c2c(C)oc(C)c12	.	.	?	-	.	?
Cc1cc(NC(=O)Nc2ccc(C)c(C)c2)no1	-	-	23.1µM	-	-	-
Cc1ccc2nc(Nc3ccc(F)cc3)c3nncn3c2c1	-	?	-	-	-	-
CCCNC(=O)c1ccc2[nH]c3c(c2c1)CCCC3	.	.	.	-	.	.
COc1ccc(/C(C)=N/NC(=O)c2ccncc2)cc1	-	-	-	-	-	-
CCCNc1nc(Nc2ccc([N+](=O)[O-])cc2)nc(N2CCOCC2)n1	.	.	12.6µM	-	.	14.1µM
CCN1C(c2ccccc2)=C(c2ccccc2)S/C1=C/C=C1\SC(=S)N(C)C1=O	-	-	10µM	-	-	10µM
Cc1ccc(S(=O)(=O)NCc2ccccn2)c(C)c1C	-	?	-	-	-	-
CC1=CC2=NC(=O)/C(=C\c3cn(C)c4ccccc34)C(=N)N2O1	-	-	-	-	-	-
CCN(CC)C(CN)c1ccco1 (stereo unspecified)	.	.	.	-	.	.
Cc1cc(C(=O)N/N=C/c2ccccc2Br)no1	-	-	-	-	-	-
COc1ccccc1CNC(=O)CSc1nnc(-c2ccco2)n1C	.	.	.	-	.	.
COC(=O)N/N=C/c1c[nH]c2ccccc12	-	-	-	-	-	-
COc1ccc(C(NC(=O)c2nc(-c3ccco3)sc2C)c2nccn2C)cc1 (stereo unspecified)	.	.	.	-	.	.
Oc1ccc(/C=C/c2nc(-c3ccccc3O)n(-c3ccccc3)n2)cc1	?	?	?	-	-66	?
Cc1ccc2c(c1)N(C(=O)N1CCC(C(=O)NCc3ccccc3C)CC1)CC(C)O2 (stereo unspecified)	.	.	21µM	-	.	16µM
Cc1ccc(Sc2ccc(NC(=O)CCl)cc2)cc1C	?	?	23µM	-	-79	?
COc1ccc(-c2csc(N3N=C(C)CC3c3ccc(OC)c(OC)c3)n2)cc1OC (stereo unspecified)	.	.	.	-	.	.
CC(c1ccc(F)c(F)c1)N(C)CCS(=O)(=O)CCC(N)=O (stereo unspecified)	.	.	.	-	.	.
Cc1ccc(C(=O)N2CCN(c3nc4c(c(=O)n(C)c(=O)n4C)n3Cc3ccccc3)CC2)cc1	.	.	.	-	.	.
O=C(c1ccc(CS(=O)c2ccccc2Cl)o1)N1CCN(c2ccccc2)CC1 (stereo unspecified)	-	-	0.82µM	-	-	0.517µM
CCOc1ccc(NC(=O)c2cnc(SC)nc2C(F)(F)F)cc1	.	.	.	-	.	.
SMILES	Gal4-VP16 FLuc	RORg inh	TDP1 cell CPT	LDHA block	IL-1B inflam inh	DT40 TDP1 no CPT
Cc1ccc2[nH]c(CSc3nnc(NC(=O)COc4ccccc4Cl)s3)cc(=O)c2c1	.	.	?	-	.	?
CCOC(=O)c1ccc(NC(=O)CN2CCCN(Cc3ccc(OC)cc3)S2(=O)=O)cc1	.	.	.	-	.	.
c1ccc(CNc2ccccn2)cc1	-	-	-	-	-	-
COc1ccccc1C(=O)Nc1ccc2oc(-c3ccccc3F)nc2c1	.	.	.	-	.	.
CCCC(C)NC(=O)Nc1cc(C(=O)NC2CC2)ccc1C (stereo unspecified)	.	.	.	-33.6	.	.
CCOC(=O)c1ccc(N2C(=O)c3n[nH]c(C)c3C2c2ccc(O)cc2)cc1 (stereo unspecified)	-	-	-	-	-	?
O=C(Nc1nnc(C2CC2)o1)c1ccc(S(=O)(=O)N2CCc3ccccc3C2)cc1	1.8µM	0.71µM	-	-	-	?
CC(C)COc1cccc(C(=O)N(CC(=O)Nc2ccccc2C(F)(F)F)Cc2ccco2)c1	.	.	?	-	-	18.4µM
CCOC(=O)C(C)n1cnc2c(cnn2-c2ccc(Cl)cc2)c1=O (stereo unspecified)	-	-	?	-	-	16.4µM
COc1cccc(NC(=O)CSc2nc3ccccc3nc2Cc2ccccc2OC)c1	.	.	.	-	.	.
O=C(CS(=O)(=O)c1ccc(Br)cc1)c1ccccc1	.	.	.	-	.	.
COc1nc(N)nc(NC(=O)c2cccs2)c1N=O	.	.	2.1µM	-	-87	2.3µM
CCOC(=O)CCCCC(=O)c1[nH]c(=O)[nH]c1CSc1nc2ccccc2[nH]1	-	-	-	-	-90.9	-
O=C(Nc1ccc2c(c1)OCO2)C1CCCN(S(=O)(=O)c2cccs2)C1 (stereo unspecified)	-	-	16µM	-	-	?
Oc1ccc2ccccc2c1N=Nc1ccccn1	?	0.28µM	0.65µM	-	-	0.58µM
CC(=O)c1ccc(NC(=O)Cn2ccc3ccc(Cl)cc32)cc1	.	.	.	-	.	.
COc1cccc(NS(=O)(=O)c2ccc3[nH]cc(C(=O)NC4CC4)c(=O)c3c2)c1	-	-	-	-	-	?
COc1cc(-c2noc(C3CCCN(C(=O)c4c(F)cccc4F)C3)n2)cc(OC)c1OC (stereo unspecified)	-	-	?	-	-	21µM
Cc1cccc(NC(=O)C2CCN(S(=O)(=O)c3ccc4c(c3)OCCCO4)CC2)n1	.	.	?	-	-	21µM
COc1ccc(N2CCN(C(=O)C3CCN(S(=O)(=O)c4cccs4)CC3)CC2)cc1	-	-	?	-	-	23µM
NNC(=O)CNC(c1ccccc1)c1cc(Br)ccc1NC(=O)CCN1CCOCC1 (stereo unspecified)	?	-	23.1µM	-	-	13µM
COc1ccc(C(=O)c2cn(Cc3ccccc3)c3ccccc3c2=O)cc1OC	.	.	20.6µM	-	.	?
COc1ccccc1N1CCN(CC(=O)N2CCCC2)CC1	-	-	-	-37	-	-
CCOc1ncccc1C(=O)Nc1cccc(C(=O)Nc2cccc(S(=O)(=O)CCO)c2)c1	?	-	?	-	?	7.31µM
NC(=O)CCc1nnc(SCC(=O)c2c[nH]c3ccccc23)n1C1CC1	.	.	.	-	.	.
O=C(N/N=C1\CC2CC=CC12)c1ccc(O)cc1 (stereo unspecified)	4.5µM	2.5µM	-	-	-	-
CCCN1CCC(C(=O)O)CC1	.	.	.	-	.	.
CCn1nc(C)c(Oc2ccccc2O)c1C	-	-	-	-	-	?
Cc1ccccc1NC(=O)CSc1nc2ccc(NC(=O)c3ccccc3)cc2s1	.	.	?	-	.	16µM
COc1ccc(C)cc1NC(=O)Nc1ccc(Br)cn1	-	10µM	-	-	-	-

Assay outcomes as filed in PubChem.
